± gives the standard deviation of the averaged measurements.
Key:
[1] = tested on: DLD1; assay: cell viability (CellTiter-Glo) relative to plate median (fraction of plate median); higher = more viable cells; conditions: 5 µM; treatment time 24 h; reporter: 7TFP
How it was run: (§1)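 After seeding in 384-well plates, colorectal cancer cell lines carrying stable lentiviral TCF/Wnt firefly luciferase reporters (7TFP or TCF4/Wnt) were left 24 h. Library compounds were then added at a final 5 µM for 24 h. A Tecan F500 reader measured firefly luciferase or CellTiterGlo luminescence on parallel plates, with each well normalised to the plate median by webcellHTS2 (additive, no log transformation), and two independent replicates averaged.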

[2] = tested on: HCT116; assay: as above; conditions: 5 µM; treatment time 24 h; reporter: TCF4/Wnt
How it was run: as §1

[3] = tested on: SW480; assay: as above; conditions: 5 µM; treatment time 24 h; reporter: 7TFP
How it was run: as §1

[4] = tested on: DLD1; assay: TCF/Wnt firefly luciferase reporter signal relative to plate median (fraction of plate median); higher = higher Wnt reporter signal; conditions: 5 µM; treatment time 24 h; reporter: 7TFP
How it was run: as §1

[5] = tested on: SW480; assay: as above; conditions: 5 µM; treatment time 24 h; reporter: 7TFP
How it was run: as §1

Row | SMILES | cell viability [1] | cell viability [2] | cell viability [3] | TCF/Wnt firefly luciferase reporter signal [4] | TCF/Wnt firefly luciferase reporter signal [5]
1 | CSc1ccc2c(c1)N(CCC1CCCCN1C)c1ccccc1S2 (stereo not given) | 1.01 ± 0.048 | 1.02 ± 0.076 | 1.115 ± 0.0071 | 0.928 ± 0.039 | 0.895 ± 0.1
2 | O=C(O)CCCCCCCC(=O)O | 1.01 ± 0.014 | 1.11 ± 0.11 | 1.09 ± 0.021 | 1.16 ± 0.13 | 1.01 ± 0.084
3 | CC(C)[C@H]1CC[C@H](C(=O)N[C@H](Cc2ccccc2)C(=O)O)CC1 | 0.905 ± 0.0028 | 0.972 ± 0.0014 | 0.973 ± 0.067 | 1.03 ± 0.014 | 0.983 ± 0.014
4 | CC(=O)C1=C(CO)C(=O)c2cccc(O)c2C1=O [Bhimamycin E] | 1.05 ± 0.042 | 1.04 ± 0.068 | 0.9945 ± 0.0021 | 0.983 ± 0.14 | 1.01
5 | N#CN=C(NCCCCCCOc1ccc(Cl)cc1)Nc1ccncc1 | 0.954 ± 0.021 | 1.01 ± 0.03 | 0.87 ± 0.046 | 1.15 ± 0.057 | 1.14 ± 0.21
6 | CCN(CC)CCNC(=O)c1ccc(N)cc1 | 1 ± 0.083 | 0.988 ± 0.06 | 1.02 ± 0.055 | 1.045 ± 0.0071 | 1.08 ± 0.099
7 | CC(=O)[C@@]1(O)CC[C@H]2[C@@H]3CCC4=CC(=O)CC[C@]4(C)[C@H]3CC[C@@]21C | 0.947 ± 0.12 | 0.926 ± 0.063 | 0.922 ± 0.12 | 1.035 ± 0.0071 | 1.02
8 | CC(C)c1nc(N(C)S(C)(=O)=O)nc(-c2ccc(F)cc2)c1/C=C/[C@@H](O)C[C@@H](O)CC(=O)O | 0.93 ± 0.11 | 0.9675 ± 0.00071 | 1.02 ± 0.014 | 0.984 ± 0.08 | 0.913 ± 0.15
9 | CCN1CCN(C(=O)N[C@@H](C(=O)N[C@@H]2C(=O)N3[C@@H]2SC(C)(C)[C@@H]3C(=O)O)c2ccccc2)C(=O)C1=O | 0.994 ± 0.0085 | 0.993 ± 0.039 | 1.02 ± 0.039 | 1.05 ± 0.014 | 1.03 ± 0.086
10 | CCN(CC)CCNC(=O)c1ccc(NC(C)=O)cc1 | 1.01 ± 0.075 | 1.05 ± 0.071 | 1.06 ± 0.035 | 1.08 ± 0.028 | 1.14 ± 0.014
11 | CC(=O)N1CCN(c2ccc(OCC3COC(Cn4ccnc4)(c4ccc(Cl)cc4Cl)O3)cc2)CC1 (stereo not given) | 0.997 ± 0.033 | 0.9685 ± 0.005 | 0.901 ± 0.012 | 1.05 ± 0.05 | 1.01 ± 0.061
12 | CN1CCN(C(c2ccccc2)c2ccccc2)CC1 | 1.04 ± 0.021 | 0.953 ± 0.018 | 1.07 ± 0.028 | 0.977 ± 0.12 | 1.01 ± 0.12
13 | C[N+](C)(C)CCCCCC[N+](C)(C)C | 1.01 ± 0.027 | 0.903 ± 0.022 | 0.93 ± 0.072 | 1.09 ± 0.21 | 1.1 ± 0.11
14 | Cc1scc2c1N(C(=O)CN1CCN(C)CC1)c1ccccc1NC2=O | 1.03 ± 0.073 | 1 ± 0.071 | 0.996 ± 0.034 | 0.984 ± 0.052 | 0.954 ± 0.04
15 | COc1cc(O)cc(OC)c1OC | 1.01 ± 0.019 | 1.01 ± 0.015 | 0.942 ± 0.074 | 0.941 ± 0.021 | 0.978 ± 0.0028
16 | CC1(C)S[C@@H]2[C@H](NC(=O)[C@H](N)c3ccccc3)C(=O)N2[C@H]1C(=O)O | 0.963 ± 0.0099 | 1.14 ± 0.13 | 0.969 ± 0.1 | 1 ± 0.083 | 0.917 ± 0.027
17 | Cc1cc(O)c(C=O)c(O)c1C(=O)O | 0.939 ± 0.14 | 0.939 ± 0.064 | 0.957 ± 0.035 | 1.09 ± 0.14 | 0.9475 ± 0.0035

Row | SMILES | cell viability [1] | cell viability [2] | cell viability [3] | TCF/Wnt firefly luciferase reporter signal [4] | TCF/Wnt firefly luciferase reporter signal [5]
18 | O=c1ccn([C@@H]2O[C@H](COP(=O)(O)OP(=O)(O)OP(=O)(O)O)[C@@H](O)[C@H]2O)c(=O)[nH]1 | 0.986 ± 0.091 | 0.89 ± 0.016 | 1.04 ± 0.064 | 0.921 ± 0.27 | 0.958 ± 0.14
19 | Cc1onc(-c2ccccc2)c1-c1ccc(S(N)(=O)=O)cc1 | 0.844 ± 0.058 | 1.02 ± 0.03 | 1.05 ± 0.1 | 0.91 ± 0.044 | 0.956 ± 0.17
20 | Cc1nnc(NS(=O)(=O)c2ccc(N)cc2)s1 | 1.01 ± 0.016 | 1.04 ± 0.028 | 1.01 ± 0.15 | 0.957 ± 0.04 | 0.981 ± 0.056
21 | COc1cccc2c1CCC1CC(=O)CC[C@]21C (stereo not given in full) | 1.06 ± 0.014 | 1.02 ± 0.086 | 1.02 ± 0.035 | 0.972 ± 0.016 | 1.04 ± 0.17
22 | C/C=C/C=C/C1C=CC2CC(C)CCC2C1(C)/C(O)=C1/C(=O)NC(C(C)O)C1=O (stereo not given) [Altersetin] | 1 ± 0.023 | 0.974 ± 0.018 | 1 ± 0.011 | 1 ± 0.043 | 0.923 ± 0.052
23 | CC1(C)CC2C1CCC1(C)OC2(C)CCC1O (stereo not given) | 1.045 ± 0.0071 | 1.1 ± 0.014 | 1.06 ± 0.028 | 1.02 ± 0.036 | 0.994 ± 0.094
24 | CCCCOc1ccc(OCCCN2CCOCC2)cc1 | 0.904 ± 0.086 | 0.976 ± 0.077 | 0.975 ± 0.011 | 0.993 ± 0.11 | 1.06 ± 0.014
25 | CC(C(=O)O)c1ccc2c(c1)[nH]c1ccc(Cl)cc12 (stereo not given) | 1.02 ± 0.063 | 1.03 ± 0.061 | 0.968 ± 0.0071 | 1.04 ± 0.042 | 1.09 ± 0.021
26 | CC1(C)O[C@@H]2C[C@H]3[C@@H]4CCC5=CC(=O)C=C[C@]5(C)[C@H]4[C@@H](O)C[C@]3(C)[C@]2(C(=O)CO)O1 | 0.999 ± 0.03 | 1.06 ± 0.05 | 0.977 ± 0.033 | 0.979 ± 0.086 | 0.9755 ± 0.0078
27 | CN(C)CCC=C1c2ccccc2C=Cc2ccccc21 | 1.02 ± 0.034 | 0.998 ± 0.046 | 1.035 ± 0.0071 | 0.991 ± 0.042 | 0.969 ± 0.0085
28 | O=C(CCCN1CC=C(n2c(=O)[nH]c3ccccc32)CC1)c1ccc(F)cc1 | 0.995 ± 0.0071 | 0.868 ± 0.025 | 0.994 ± 0.023 | 0.829 ± 0.061 | 0.895 ± 0.088
29 | CC1(C)CC23C(=O)CCC(O)C2(C)CCC13 (stereo not given) | 1.05 ± 0.15 | 1.065 ± 0.0071 | 1.01 ± 0.049 | 0.942 ± 0.11 | 1.04 ± 0.074
30 | COc1cc(/C=C/C(=O)O)ccc1O [Ferulic acid (Biofocus)] | 0.923 ± 0.17 | 1.05 ± 0.028 | 1.02 ± 0.014 | 0.962 ± 0.012 | 1.04 ± 0.069
31 | Nc1nnc(-c2cccc(Cl)c2Cl)c(N)n1 | 1.05 ± 0.05 | 1.04 ± 0.069 | 0.975 ± 0.05 | 0.923 ± 0.018 | 0.985 ± 0.036
32 | CC(C)NCC(O)c1cc(O)cc(O)c1 (stereo not given) | 0.999 ± 0.03 | 0.954 ± 0.06 | 0.976 ± 0.048 | 0.914 ± 0.11 | 0.987 ± 0.018
33 | CC1=C(/C=C/C(C)=C/C=C/C(C)=C/C=C/C=C(C)/C=C/C=C(C)/C=C/C(=O)[C@]2(C)C[C@@H](O)CC2(C)C)C(C)(C)C[C@H](O)C1 | 0.98 ± 0.057 | 0.966 ± 0.1 | 0.997 ± 0.033 | 0.947 ± 0.058 | 1 ± 0.051
34 | Clc1ccc(CO/N=C(\Cn2ccnc2)c2ccc(Cl)cc2Cl)c(Cl)c1 | 0.9865 ± 0.0092 | 1.03 ± 0.035 | 0.9675 ± 0.0021 | 0.905 ± 0.056 | 0.823 ± 0.0092
